Experiment [1] can be described thus: Confirmation and Secondary Assay for Modulators of Hemoglobin Beta Chain Splicing at IVS2 654 locus (AID 910).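 Also: HeLa cells stably carrying EGFP split by mutant beta-globin IVS2-654 intron; % of control where 0% means no effect.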 In short, it runs like this: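 HeLa cells stably expressing EGFP interrupted by β-globin IVS2-654 intron, seeded overnight in Opti-MEM/2% FCS, then treated 2 days at 37 °C. Restored splicing read as total peak GFP intensity per well by laser scanning cytometry (488 nm excitation, 500–520 nm emission); 500 nM antisense PNA as control.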

Experiment [2] in a line: Confirmation and Secondary Assay for Modulators of Hemoglobin Beta Chain Splicing at IVS2 705 locus (AID 930).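 Also: HeLa cells stably expressing the EGFP-705 splicing reporter; GFP fluorescence per well restored by corrected splicing of the IVS2-705 intron in EGFP; % of control where 0% means no effect.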 In short, it runs like this: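 First, HeLa EGFP-705 cells are seeded at 500/well in Optimem with 2% FCS and left overnight. Next, compound or DMSO is added for 2 days. Finally wells are laser-scanned and total peak GFP intensity scored.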
A short description of experiment [3]: qHTS Assay for Lipid Storage Modulators (AID 1519; calls by dose curve; as to activity change, negative = inhibition: % is scaled to controls: 0 for no effect and ±100 for the full control effect). The conditions noted are these: Drosophila S3 cells, BODIPY lipid droplet/cell ratio, laser cytometry, cells loaded with oleic acid; for activity change, negative = inhibition: at 57.5 µM (top of the series). In short, it runs like this:
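Cells seeded at 5,000 per well were treated with compounds over a concentration series and loaded with oleic acid (400 uM, as added). Lipid droplet fluorescence (488 nm excitation, 500-530 nm channel) was read by laser-scanning cytometry and normalized to 20 uM Triacsin C.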
A general note: In qHTS, concentration-response curves come from the screen itself.

Experiment [4] deals with Ubiquitin carboxyl-terminal hydrolase 1 (Homo sapiens) (UniProt O94782). As to the kind of experiment: Inhibitors of USP1/UAF1: Pilot qHTS (AID 504865).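 Also: rhodamine fluorescence freed from ubiquitin-rhodamine substrate followed over time; top concentration of the series differs between compounds; % is scaled to controls: 0 for no effect and ±100 for the full control effect; nearly all actives have a fitted effect of over 35% in size.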 An outline of the steps: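 1nM USP1/UAF1 + cpd, 15 min RT; start w/ Ub-Rho 150nM final; kinetic FL 480/540 nm, 6 reads q60 s. Buffer 50mM HEPES pH 7.8, 0.5mM EDTA, 1mM TCEP, 0.01% Tween-20, 0.1 mg/ml BSA.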
Experiment [5] has as its target Cytochrome P450 3A4 (Homo sapiens) (UniProt P08684). As to the kind of experiment: qHTS Assay for Activators of Cytochrome P450 3A4 (AID 885). Also: nearly all actives have a fitted effect of over 65% in size. An outline of the steps: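 Activators are scored by enhanced luminescence from CYP3A4 conversion of luciferin-PPXE (25uM, equal to KM) to luciferin, after 60 min at RT with an NADPH-regenerating system.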
Experiment [6] deals with DNA dC->dU-editing enzyme APOBEC-3G (Homo sapiens) (UniProt Q9HC16). As to the kind of experiment: qHTS for inhibitors of Vif-A3G interactions: Validation (AID 588379). Also: 0% is about no effect. In short, it runs like this: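 Yellow fluorescence (Ex 488, Em 500-530) of Vif-coexpressing HeLa A3G-eYFP cells, scanned by Acumen cytometer, reports blocked A3G degradation. Cells plated at 700/well overnight at 37 deg C before compound addition, then a further overnight compound incubation at 37 deg C.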

[7] abbreviates: measured here: cell count channel max response.
The mark [8] stands for this setting: measured here: lipid channel max response.

Records with an inconclusive call do not appear. Calls of active or inactive are those of the source. Unless noted, calls follow the shape of the dose curve; as a rule, active = well fitted curve in the direction sought with a large enough effect; inconclusive = small, poorly fitted or top-dose-only effect, or another doubt; inactive = no such curve, though single readings can be large; an effect the other way counts as inactive or inconclusive.

The text below walks through data of PubChem BioAssay (NCATS).

Cytochrome P450 3A4 (Homo sapiens), sequence (P08684 whole entry, looked up): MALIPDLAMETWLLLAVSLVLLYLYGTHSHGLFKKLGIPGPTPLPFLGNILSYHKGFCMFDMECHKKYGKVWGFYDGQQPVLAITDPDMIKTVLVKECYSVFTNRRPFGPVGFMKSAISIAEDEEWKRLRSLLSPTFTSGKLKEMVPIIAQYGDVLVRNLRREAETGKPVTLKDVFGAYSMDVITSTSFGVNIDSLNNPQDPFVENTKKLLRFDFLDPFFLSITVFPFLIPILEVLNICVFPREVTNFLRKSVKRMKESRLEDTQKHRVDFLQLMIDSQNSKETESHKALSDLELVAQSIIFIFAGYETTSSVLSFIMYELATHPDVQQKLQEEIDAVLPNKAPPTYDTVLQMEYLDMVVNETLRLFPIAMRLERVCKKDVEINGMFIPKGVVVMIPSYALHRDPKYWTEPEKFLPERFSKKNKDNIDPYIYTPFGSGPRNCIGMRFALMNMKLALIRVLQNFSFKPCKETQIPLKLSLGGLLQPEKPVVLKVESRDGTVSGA
Ubiquitin carboxyl-terminal hydrolase 1 (Homo sapiens), sequence (O94782 whole entry, looked up): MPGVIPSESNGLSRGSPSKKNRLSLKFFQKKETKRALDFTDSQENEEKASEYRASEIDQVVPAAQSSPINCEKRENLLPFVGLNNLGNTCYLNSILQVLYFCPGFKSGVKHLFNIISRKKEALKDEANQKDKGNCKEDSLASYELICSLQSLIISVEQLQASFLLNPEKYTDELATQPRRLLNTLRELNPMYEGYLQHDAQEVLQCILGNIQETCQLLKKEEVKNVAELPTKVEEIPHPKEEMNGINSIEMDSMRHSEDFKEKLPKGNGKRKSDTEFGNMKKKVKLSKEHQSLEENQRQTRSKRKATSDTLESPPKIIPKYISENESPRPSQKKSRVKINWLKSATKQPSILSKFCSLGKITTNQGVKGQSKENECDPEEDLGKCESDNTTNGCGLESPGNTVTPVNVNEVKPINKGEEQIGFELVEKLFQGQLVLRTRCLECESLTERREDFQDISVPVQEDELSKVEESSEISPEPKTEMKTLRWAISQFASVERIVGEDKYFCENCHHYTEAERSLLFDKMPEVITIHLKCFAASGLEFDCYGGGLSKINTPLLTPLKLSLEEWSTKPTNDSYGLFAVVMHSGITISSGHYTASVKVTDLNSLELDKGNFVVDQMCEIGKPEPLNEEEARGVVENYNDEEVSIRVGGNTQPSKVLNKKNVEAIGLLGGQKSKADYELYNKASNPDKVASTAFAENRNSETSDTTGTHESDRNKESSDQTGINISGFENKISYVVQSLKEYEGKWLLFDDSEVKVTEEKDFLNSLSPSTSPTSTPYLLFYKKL
DNA dC->dU-editing enzyme APOBEC-3G (Homo sapiens), sequence (Q9HC16 whole entry, looked up): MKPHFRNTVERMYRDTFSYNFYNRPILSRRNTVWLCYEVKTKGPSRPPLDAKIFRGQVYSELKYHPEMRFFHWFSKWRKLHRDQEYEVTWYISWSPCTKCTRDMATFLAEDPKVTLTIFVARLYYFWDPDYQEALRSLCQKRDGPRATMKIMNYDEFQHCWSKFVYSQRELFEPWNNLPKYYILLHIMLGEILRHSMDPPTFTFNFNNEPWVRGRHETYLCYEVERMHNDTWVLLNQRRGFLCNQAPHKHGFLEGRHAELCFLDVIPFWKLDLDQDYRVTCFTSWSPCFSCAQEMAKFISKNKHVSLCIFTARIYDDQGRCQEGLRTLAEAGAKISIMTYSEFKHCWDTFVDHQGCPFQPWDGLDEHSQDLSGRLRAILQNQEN

Regarding `O=C1CC2OCC=C3CN4CC[C@@]56c7ccccc7N1C5C2C3CC46` (stereo partly specified), the Potency entry in experiment [1], in experiment [2] and in experiment [4] was “inactive” each time. Besides, in experiment [3], the activity change, negative = inhibition was -0.509% (inactive). For the same compound, the results for the max response in experiment [3] (setting [7]) and in experiment [3] (setting [8]) were 17.9% and 21.5%, respectively.

For the compound `CC1=C2C3OC(=O)[C@H](C)[C@H]3CC[C@@]2(C)C=CC1=O` (stereo partly specified), the Potency entry in experiment [5] was “inactive”. Further, the activity change, negative = inhibition in experiment [3] was 2.8% (inactive). Moreover, the max response in experiment [3] (setting [7]) is 25.6%; in experiment [3] (setting [8]), 29.5%. In experiment [6], the result was inactive.
